# Compounds with a hit are over-represented: about 10% of the library has one in this group of screens.
# GLS inhibitor: qHTS for Inhibitors of Glutaminase (GLS) | AID 624170, 2012 | GLS enzymatic activity, qHTS titration | Potency, µM (top dose mostly 45.5 µM), for inactives: at the highest dose activity change, negative = inhibition, actives largely listed as inhibitors | actives 0.21% (n = 410,000) | Glutaminase kidney isoform, mitochondrial (Homo sapiens), O94925; further: on the % scale 0 is the no-effect control and ±100 the full control effect
#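 Read-out is an Amplex red fluorescence increase coupled through glutamate oxidase and HRP, measured before and after 30 min room-temperature incubation. hKGA is in 45 mM KH2PO4 (pH 8.2) with 0.02% Tween-20; glutamine added as 1mM solution.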
# HP1b chromo inh: HTS for Inhibitors of HP1-beta Chromodomain Interactions with Methylated Histone Tails. Potency, µM (highest dose often 114 µM), inactives show top-dose activity change, negative = inhibition, usual class: inhibitors. actives 0.56% (n = 390,000). AlphaScreen HP1-beta / biotin-H3K9me3 peptide binding; further: nearly all actives have a fitted effect of over 70% in size
# Target sequence (P83916 whole entry, looked up): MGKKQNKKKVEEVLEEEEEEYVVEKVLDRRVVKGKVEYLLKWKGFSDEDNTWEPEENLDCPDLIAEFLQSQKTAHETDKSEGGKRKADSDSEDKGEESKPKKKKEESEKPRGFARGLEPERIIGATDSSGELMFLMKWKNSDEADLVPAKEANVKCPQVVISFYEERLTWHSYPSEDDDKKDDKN
#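 HP1-beta protein (50 nM final) preincubated 30 min at room temperature with biotinylated H3(1-18)K9me3 peptide (50 nM) in PBS pH 7.4, 0.01% Tween-20, then compound added for 30 min. AlphaScreen streptavidin donor/nickel chelate acceptor beads (10 ug/mL final), 30 min dark, luminescence read.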
# BAZ2B inh: qHTS Assay for Inhibitors of BAZ2B; actives 4.4% (n = 360,000); AID 504333, 2011; AlphaScreen BAZ2B-H3K14Ac peptide displacement; Potency, µM (series often up to 114 µM), for inactives: top-dose activity change, negative = inhibition, hits mostly inhibitors; further: on the % scale 0 is the no-effect control and ±100 the full control effect; nearly all actives have a fitted effect of over 60% in size
#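 AlphaScreen displacement: compounds (up to 110uM) incubated 30 min at room temperature with a preformed 50 nM BAZ2B/50 nM biotinylated H3K14Ac peptide complex in PBS pH 7.4 with Tween-20. Donor and acceptor beads at 10 ug/mL final added, 20 min light-protected before reading.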
# G9a inh: qHTS Assay for Inhibitors of Histone Lysine Methyltransferase G9a; G9a H3K9 monomethylation, AlphaScreen, 2 h; Potency, µM (doses to about 102 µM), without a hit: at the highest dose activity, negative = inhibition, actives largely listed as inhibitors; actives 8.8% (n = 350,000); further: on the % scale 0 is the no-effect control and ±100 the full control effect; nearly all actives have a fitted effect of over 75% in size
# Target sequence (Q96KQ7 913-1193 limits assumed): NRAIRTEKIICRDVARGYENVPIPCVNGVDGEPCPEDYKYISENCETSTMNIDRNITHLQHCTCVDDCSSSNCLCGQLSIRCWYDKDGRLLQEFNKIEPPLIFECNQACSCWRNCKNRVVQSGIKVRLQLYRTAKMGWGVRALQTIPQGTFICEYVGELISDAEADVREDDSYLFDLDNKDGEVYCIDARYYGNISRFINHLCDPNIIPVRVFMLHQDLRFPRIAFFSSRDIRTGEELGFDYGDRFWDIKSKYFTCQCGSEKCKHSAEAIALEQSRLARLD
#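 AlphaScreen detection with an anti-monomethyl H3K9 antibody quantified product after a 2 h room-temperature reaction containing 500 nM biotinylated H3K9 peptide, 20 µM SAM and 20 nM enzyme, which had been preincubated 15 min with compound.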
# JMJD2A Tudor: qHTS Assay for Inhibitors of JMJD2A-Tudor Domain; AID 504339, 2011; Potency, µM (doses to about 114 µM), without a hit: top-dose activity change, negative = inhibition, usual class: inhibitors; AlphaScreen JMJD2A-Tudor / H3K4me3 peptide binding; actives 4.4% (n = 390,000); Lysine-specific demethylase 4A (Homo sapiens), O75164; further: on the % scale 0 is the no-effect control and ±100 the full control effect; nearly all actives have a fitted effect of over 50% in size
# * = called active by the depositor; ? = inconclusive; · = not tested or not shown; [ ] = dose if it differs, or a comment. The call rests on the fitted dose curve; in most records, active means well fitted curve in the direction sought with a large enough effect; inconclusive means small, poorly fitted or top-dose-only effect, or another doubt; inactive means no such curve, though single readings can be large; an effect the other way counts as inactive or inconclusive. Potency means the concentration at half of the fitted maximal effect.
SMILES,GLS inhibitor,HP1b chromo inh,BAZ2B inh,G9a inh,JMJD2A Tudor
O=C(CSc1ccccc1)Nc1ccc2c(c1)OCO2,-1.5%,12.6%,0.3%,3.4%,1.4%
COc1cccc(C(=O)N2CCC(N3CC(C)OC(C)C3)CC2)c1 (stereo not given),-0.1%,?,50.1µM*,2.82µM*,6.31µM*
CCCC(=O)Nc1cc(C)c(NC(=O)c2ccccn2)cn1,13.9%,36.7%,50.1µM*,7.94µM*,?
CCCNC(=O)C1(C)CCCN(Cc2cc(-c3ccccc3)n(C)n2)C1 (stereo not given),-3.9%,·,·,·,·
Fc1cc2nccnc2cc1N1CCSCC1,-10.5%,37.6%,17.4%,30.4%[12.7 µM],-9.0%
CN(c1ccc(Cl)cc1)c1cc2c(c3c1ccn3C)C1CCC2O1 (stereo not given),-1.1%,·,·,·,·
O=C(CSc1nnc(-c2ccncc2)n1Cc1ccccc1)Nc1nccs1,-4.1%,0.8%,14.5%[57.1 µM],-17.1%[12.7 µM],89.1µM*
COc1ccccc1OCCCCCCN1CCOCC1,10.3%,?,50.1µM*,12.6µM*,20µM*
COc1ccc(CC(=O)Nc2nc(-c3ccncc3)cs2)cc1,0.9%,25.1%,-14.0%,39.8µM*,-18.3%
O=C(O)c1ccc(N/N=C/C=C/c2ccccc2)cc1,21.8%,7.4%,?,70.8µM*,-31.4%
COc1cccc(CNC(=O)[C@@H]2CCCN2C(=O)[C@@H]2CCCN2C(=O)c2cccc3ccccc23)c1,-1.1%,·,·,·,·
O=C(Nc1ccc(Nc2ccccc2)cc1)Nc1ccccc1Cl,5.5%,?,20µM*,7.94µM*,?
Cn1ccnc1SCC(=O)c1cc2ccccc2o1,28.5%,-31.4%,?,39.8µM*,?
COc1ccc(C(=O)NC(=S)N(C)Cc2ccccc2)cc1Br,1.8%,24.4%,-4.1%,·,-20.8%
COc1ccc(C(C)C)cc1S(=O)(=O)NCCc1c(C)[nH]c2ccc(C)cc12,0.3%,9.6%,?,?,50.1µM*
COCCSc1nnc(NS(=O)(=O)c2ccc(F)cc2)s1,3.0%,36.4%,-26.7%,31.6µM*,-12.5%
c1ccc(-c2nc3c4ccccc4ccn3c2CN2CCCCC2)cc1,-10.3%,11.2%,-34.9%,-35.3%,-35.9%
CCN(CC)S(=O)(=O)c1ccc(N2CCOCC2)c(NC(=S)NC(=O)c2ccco2)c1,-21.2%,?,-31.5%,28.2µM*,?
Nc1[nH]n(-c2ccccc2)c(=O)c1N=Nc1ccc2c(c1)OCO2,17.7%,?,3.98µM*,-109.6%[59 µM],10µM*
COc1ccc(NC(=O)CSc2ncc3c(n2)-c2ccccc2N(Cc2ccc(C)cc2)S3(=O)=O)cc1Cl,-18.3%,0.6%,-35.3%,-30.2%[59 µM],-5.8%
O=C(O)Cc1sc(Nc2cccc3ccccc23)nc1-c1ccccc1,8.6%,-16.7%,?,-41.6%[12.7 µM],?
Cn1c(=O)c(C(=O)COC(=O)c2cc(-c3ccccc3)nc3ccccc23)c(N)n(Cc2ccccc2)c1=O,·,·,?,79.4µM*,·
CCOC(=O)c1c(C)[nH]c(N=Nc2cc(C(=O)O)cc(C(=O)O)c2)c1C,4.1%,-21.4%,?,-22.7%[59 µM],-28.8%
O=[N+]([O-])c1cccc(CN2CCC(Cc3ccccc3)CC2)c1,-6.4%,?,50.1µM*,35.5µM*,1.58µM*
COc1ccc(CCNCC(O)COc2cccc(Br)c2)cc1OC (stereo not given),16.4%,?,50.1µM*,·,1µM*
SMILES,GLS inhibitor,HP1b chromo inh,BAZ2B inh,G9a inh,JMJD2A Tudor
COc1cccc(NC(=S)N(CCCN2CCCC2)Cc2ccco2)c1,1.7%,31.1%,-2.9%,15.7%,-7.6%
O=C(NC(=S)Nc1cccc([N+](=O)[O-])c1)c1ccccc1,2.9%,16.9%,-23.6%,-16.2%[59 µM],-11.2%
CCOC(=O)C1(CC2CCCCO2)CCN(S(=O)(=O)c2c(C)nn(C)c2C)CC1 (stereo not given),-9.6%,10.1%,-5.7%,·,-13.6%
CC(C)(O)C(=O)NNC(=S)Nc1ccc(F)c(Cl)c1,?,6.0%,-1.1%,44.7µM*,-15.3%
CSCC[C@@H](CO)NC(=O)[C@H]1O[C@@H](n2ccc(=O)[nH]c2=O)[C@H](O)[C@@H]1O,-2.5%,·,·,·,·
NC(=O)CSc1nnc(NC(=O)c2ccc(S(=O)(=O)N3CCOCC3)cc2)s1,-1.6%,38.3%,-4.5%,·,-1.4%
COc1cc2[nH]c(Cl)c([N+](=O)[O-])c2cc1OC,9.8%,-18.4%,56.2µM*,?,?
COc1cccc(CC(=O)Nc2sc3c(c2C(N)=O)CCCC3)c1,-10.0%,20.5%,-13.1%,39.8µM*,-2.7%
O=C(CCn1c(=O)oc2ccccc21)NCCCN1CCOCC1,-4.0%,17.0%,1.2%,2.9%[59 µM],-8.4%
CCOC(=O)C1CCCN(CCc2ccccc2)C1 (stereo not given),0.8%,-32.9%,?,39.8µM*,25.1µM*
O=[N+]([O-])c1ccc(C(O)CN2CCOCC2)cc1 (stereo not given),0.0%,-12.1%,-2.7%,9.8%,-10.6%
CC(=O)OCC(NC(=O)C1CCCN1C(=O)OC(C)(C)C)C1OC(n2cc(F)c(=O)[nH]c2=O)C(OC(C)=O)C1OC(C)=O (stereo not given),·,20.4%,·,·,-18.6%
O=C(O)c1ccc(S(=O)(=O)N[C@H](Cc2ccc(O)cc2)C(=O)O)cc1,·,·,-6.3%,?,-19.3%
CCc1oc(C(=O)O)cc1COC,?,6.9%,?,44.7µM*,?
COc1ccccc1CNC(=O)C1CCC(CNS(=O)(=O)c2ccc3c(c2)CCCC(=O)N3)CC1 (stereo not given),-1.3%,15.5%,2.2%,-4.3%[59 µM],3.9%
